Screening data deposited in PubChem by University of Kansas High Throughput Screening Laboratory.
mHTT-CaM PPI inh – inhibitors of human mutant huntingtin-calmodulin interaction; P42858; hit rate 3.6% among 190,000; inhibition, % at 15 µM; AlphaScreen His-mHTT/GST-CaM binding, luminescence;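 note: 0% = both proteins with DMSO and 100% = one protein alone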
Pf apPOL inh – Pf-apPOL DNA polymerase inhibition; Recombinant Pf-apPOL, molecular beacon fluorescence, 1.5 h; inhibition, % at 10 µM; hit rate 0.25% among 210,000
* marks the source's active call; other numbers are inactive results; i = inactive; x = no result shown; + = active, no number. Sampled rows, rich in hits. Any-hit rate of the full collection: about 3.5%. Cut-off read from the data, not from the text of the source: active = inhibition above about 50%; inactive = the rest.

SMILES	mHTT-CaM PPI inh	Pf apPOL inh
O=C(C1CCCCC1)N1CCN(c2nc(CN3CCCCCC3)cs2)CC1	96*	34
Cc1scc2nc(C(=O)NCc3ccc(F)cc3)nc(N3CCCC3)c12	81*	-19
CCCC1=C/C(=C\c2ccc(-c3ccccc3)o2)C(=O)O1	50*	-4
C=CCN1N=C(C(=O)N2CCCCC2)S(=O)(=O)c2ccccc21	-7	0
COc1ccc(-c2c(C#N)c(N)n3c(nc4ccccc43)c2C#N)cc1	94*	-1
CC(NC(=O)c1cc2c(s1)CCN(C(=O)c1ccccc1)C2)c1ccccc1 (centres undefined)	11	-2
O=Cc1cc(OCc2ccccc2)ccc1O	76*	-3
Cc1ccc(-c2ccc(N3CCN(S(C)(=O)=O)CC3)nn2)cc1C	-8	-6
FC(F)(F)c1cccc(Cc2cccc(C(F)(F)F)c2)c1	x	0
COc1ccccc1-c1nc(C2CCN(C(=O)c3ccccc3)CC2)no1	11	-1
O=C1C=CC(=O)N1c1cc(Sc2ccc(F)cc2)cc([N+](=O)[O-])c1	85*	5
N/C(=N\OCC(=O)Nc1ccccc1[N+](=O)[O-])c1nonc1N	i	0
COc1ccc(C2=CC(c3cccc(OC)c3OC)n3ncnc3N2)cc1 (centres undefined)	-2	-6
O=c1[nH]c2ccc(Cl)cc2c(-c2ccccc2)c1N1CCOCC1	x	-18
CC1CCCC(NC(=O)C2C3C=CC4(CN(Cc5cccs5)C(=O)C24)O3)C1C (centres undefined)	4	1
CCCC1(C)N=C(c2ccc(OCC)cc2)CC(c2ccccc2O)N1 (centres undefined)	17	-3
O=C(NCc1ccc2c(c1)OCO2)c1ccc2c(c1)nc1n2CCCCC1	1	-1
Fc1ccc(-c2csc(Nc3ccc(Br)cc3)n2)cc1	98*	1
O=C1c2ccccc2NC(c2cccs2)N1c1ccccc1 (centres undefined)	1	-2
CC(=O)NCCc1csc(C2CCCN(C(=O)C3CCCCC3)C2)n1 (centres undefined)	4	-3
CCOc1ccccc1/C=C1\C(=O)Nc2ccc(Cl)cc21	64*	6
COc1cccc(C=C2Oc3c(ccc4c3CN(Cc3ccccn3)CO4)C2=O)c1OC	100*	-92
O=S1(=O)N=C(Nc2ccccc2O)c2ccccc21	0	-5
COc1ccc(-c2ccc(/C=C3\Sc4ccccc4C3=O)o2)c([N+](=O)[O-])c1	51*	-4
CN(C(=O)c1n[nH]c2c1CNCC2)C1CCCCC1	4	-5
SMILES	mHTT-CaM PPI inh	Pf apPOL inh
Cc1ccccc1NC(=O)Cn1c(C)nc2c(c1=O)CCN(Cc1ccccc1)C2	-13	0
CCCCN(CC)S(=O)(=O)c1ccc(C(=O)Nc2nnc(-c3ccccc3OC)o2)cc1	52*	-7
c1ccc(CCNc2ncnc3ccccc23)cc1	-5	-9
COc1ccc(C=O)cc1OCc1ccccc1[N+](=O)[O-]	1	94*
Cc1ccc(-c2csc(Nc3ccc(Cl)cc3)n2)cc1	47	0
CC1=NN(c2nn[nH]n2)C(=O)/C1=C\c1cccs1	100*	x
CN(Cc1ccccc1)S(=O)(=O)c1ccc(F)c(C(=O)Nc2ccccc2Cl)c1	-14	-17
CCN1CCN(c2ncc3c(n2)CCN(Cc2cccc(C)c2)C3)CC1	79*	-2
O=C(Nc1ccc(Oc2ccccc2)cc1)C1CC(=O)N(c2ccccc2Cl)C1 (centres undefined)	72*	0
CNC(=O)NC1CCN(c2cc(C)cc(C)c2)C1=O (centres undefined)	-12	-2
Cc1cc(OCC(=O)NN)ccc1Cl	-5	0
CS(=O)(=O)Nc1ccc(Cl)c(C(F)(F)F)c1	-8	x
O=C(NC(c1ccccc1)c1ccccc1)c1cccnc1	-5	3
c1ccc(-c2nnc(-c3ccccn3)nc2-c2ccccc2)cc1	44	-2
O=C(CCSc1ccccc1)N1CCN(CC(O)c2cccs2)CC1 (centres undefined)	-19	-2
CCOc1ccc(NC(=O)CN2CCc3ccccc3C2C(=O)N2CCC(C)CC2)cc1 (centres undefined)	13	-3
O=C(c1ccc(Cl)cc1)N1CCCC2(CC(c3ccc(Cl)cc3)=CO2)C1 (centres undefined)	-12	-5
CC1=Nc2ccccc2C1=Cc1c(O)n(-c2ccc(C)cc2)c(=O)[nH]c1=O	12	-44
COc1ccc(N2CCN(Cc3cnoc3-c3ccccc3)CC2)cc1	57*	-10
CCN(Cc1ccccc1)S(=O)(=O)c1ccccc1Br	-61	-3
Cc1cc2[nH]c(C(=O)Nc3cccc(Cl)c3F)c(CN(C)C)c2s1	8	5
Cc1ccc(OCC(=O)N2CCCC2c2nc(-c3cccc(C)c3)no2)cc1 (centres undefined)	80*	0
CN(CC(=O)Nc1ccccc1F)S(=O)(=O)c1ccc2[nH]c3c(c2c1)CCCC3	37	-3
COc1ccc(-c2ccccc2)cc1NCc1ccccn1	72*	-12
Cc1ccc2[nH]cc(CCN3CC(C(=O)Nc4ccc(F)cc4)CC3=O)c2c1 (centres undefined)	10	1
SMILES	mHTT-CaM PPI inh	Pf apPOL inh
Cc1cc(C)c(C#N)c(OC(=O)c2cccs2)n1	x	2
O=C(c1noc2c1CCCCC2)N1CCN(c2ccccc2F)CC1	-13	-2
O=C(Nc1ccc(Cl)cc1)C1CC(=O)N(CCc2c[nH]c3ccc(F)cc23)C1 (centres undefined)	20	3
COc1cccc(-c2noc(C3CCCN3C(=O)Nc3cccc(Cl)c3)n2)c1 (centres undefined)	-8	-2
N#CC1=C(S)NC(O)(c2ccccc2)C([n+]2ccc3ccccc3c2)C1c1ccncc1 (centres undefined)	38	0
COc1ccc(C)cc1NC(=O)CN1CCC(c2nc(-c3ccccc3Cl)no2)CC1	-9	-4
NNc1ncc(Cl)cc1Cl	100*	-30
Cc1ccc(/C=C(\C#N)c2nc3ccc(C)cc3[nH]2)cc1	-12	1
CCCCC1=NN(C(=O)c2cccc(Cl)c2)C(O)(C(F)(F)F)C1 (centres undefined)	-9	57*
Cc1nc(CC(=O)O)cs1	x	12
Cn1nc(C(=O)NCc2ccc(Cl)cc2)c2c1CCN(C(=O)c1c(F)cccc1F)C2	58*	-4
COc1cc(O)c(C(CCN2CCOCC2)c2ccc3c(c2)OCO3)c(OC)c1 (centres undefined)	24	-7
CCCCC[C@H](C)N1C[C@@H](COCc2ccccc2)Oc2cc(N3CCC[C@H]3C(N)=O)ccc2S1(=O)=O	69*	-8
CC(=O)N1CCN(C(=O)c2c(C(C)C)nn(-c3ccc(C)cc3)c2C(C)C)CC1	11	-1
COc1ccc(CNC(=O)c2cnn3c(C)c(Cc4cccc(Cl)c4)c(C)nc23)cc1	5	-6
Cc1cc(C2CCCN2C(=O)c2c(C)noc2C)on1 (centres undefined)	-5	4
COCCn1cc2c3c(cccc31)CN(C(=O)c1cccc(F)c1)CC2	54*	-1
CC(C)C1C(=O)N(Cc2cn(Cc3ccco3)nn2)CCS(=O)(=O)N1Cc1ccc(-c2ccc(Cl)c(Cl)c2)cc1 (centres undefined)	83*	-10
CCOc1cc(/C=C2\C(=O)ON=C2C)cc(Cl)c1OCc1ccc(C)cc1	71*	4
COc1cccc(C(=O)N2CCc3c(c(COCc4ccc(Cl)cc4)nn3C)C2)c1	26	-1
CC1CCc2onc(C(=O)N3CCCCC3)c2C1 (centres undefined)	-8	-1
Cc1cccc(NC(=O)Cc2nc(-c3ccccc3)n[nH]2)c1	6	-3
Cc1ccc(S(=O)(=O)NCCC2CCN(C(=O)c3ccccc3)CC2)c(C)c1	53*	-1
CC(=O)Nc1ccc(SC[C@H](c2ccccc2)N2CCN(CCc3ccccc3)CCC2=O)cc1	98*	-6
COc1ccc(C2CC(c3ccccc3Cl)Nc3nc(N)nn32)cc1OC (centres undefined)	26	-6
